Test results taken from PubChem BioAssay (NCATS).
Several values for one entry are separate records, joined by “and”; a condition that tells them apart may be missing. Identical values can stand only once. Records with an inconclusive call do not appear. Activity calls are given as the source filed them. Unless noted, the call rests on the fitted dose curve; in most records, active means well fitted curve in the direction sought with a large enough effect; inconclusive means small, poorly fitted or top-dose-only effect, or another doubt; inactive means no such curve, though single readings can be large; an effect the other way counts as inactive or inconclusive.

Tests used:
[1] = Cell Viability - Hek293 (AID 427;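 active means compounds whose dose-response curve shows a full or clear partial loss of cell viability, called from curve shape rather than a numeric limit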;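 further: potency means the concentration at half of the fitted maximal effect; cells exposed to compound for 40 hours at 37 °C before reading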); conditions: qHTS
Outline: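 qHTS, human embryonic kidney (adenovirus-transformed) cells; 40 hr cpd, 37 °C; CellTiter-Glo ATP luminescence. Norm: DMSO = 0, 100 uM tamoxifen = 100% inhibition. Hill-fit AC50.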

[2] = Cell Viability - SK-N-SH (AID 435; calls by dose curve;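 further: potency means the concentration at half of the fitted maximal effect; compound exposure lasted 40 h at 37 °C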); conditions: SK-N-SH neuroblastoma cell viability qHTS
Outline: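 Cells seeded at 1500 per well and incubated 5 hr at 37 °C. Compound added, then 40 hr at 37 °C. CellTiter-Glo added, 20 min at room temperature, luminescence read.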

[3] = Cell Viability - SH-SY5Y (AID 544); conditions: SH-SY5Y neuroblastoma cell viability; viability change, negative = cytotoxic: at 92.2 µM (top of the series);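 further: cells exposed to compound for 40 hours; 0% = DMSO alone and -100% = 100 µM tamoxifen; nearly all actives have a fitted effect of over 55% in size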
Outline: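 Luminescent ATP read-out (CellTiter-Glo) measures loss of viable SH-SY5Y neuroblastoma cells after 40 hr compound exposure at 37 °C. AC50 values derive from standard Hill modelling of qHTS concentration-response data.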

[4] = target: Cytochrome P450 3A4 (Homo sapiens) (UniProt P08684); assay: qHTS Assay for Inhibitors and Substrates of Cytochrome P450 3A4 (AID 884); conditions: recombinant CYP3A4, Luciferin-PPXE luminescence; series mostly up to 57.1 µM; further: on the % scale 0 is the no-effect control and ±100 the full control effect; nearly all actives have a fitted effect of over 50% in size
Chain of Cytochrome P450 3A4 (Homo sapiens) (P08684 whole entry, looked up): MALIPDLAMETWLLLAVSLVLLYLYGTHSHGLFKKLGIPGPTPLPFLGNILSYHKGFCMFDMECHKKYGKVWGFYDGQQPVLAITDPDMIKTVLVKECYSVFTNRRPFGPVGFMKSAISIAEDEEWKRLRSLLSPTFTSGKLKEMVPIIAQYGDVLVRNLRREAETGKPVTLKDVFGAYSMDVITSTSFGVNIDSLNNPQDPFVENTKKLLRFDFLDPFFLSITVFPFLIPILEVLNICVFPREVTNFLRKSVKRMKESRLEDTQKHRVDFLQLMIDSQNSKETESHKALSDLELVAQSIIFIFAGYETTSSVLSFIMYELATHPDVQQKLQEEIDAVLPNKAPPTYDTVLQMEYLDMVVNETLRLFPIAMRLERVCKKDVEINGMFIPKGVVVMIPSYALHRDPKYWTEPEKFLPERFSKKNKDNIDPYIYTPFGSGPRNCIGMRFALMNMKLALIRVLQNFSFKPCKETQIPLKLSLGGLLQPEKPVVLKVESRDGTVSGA
Outline: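 20 nM human CYP3A4 with 25 uM Luciferin-PPXE (at KM) in 200 mM KPO4, preincubated 10 min with compound; NADPH regeneration started a 60 min RT reaction. Luciferin detected by luminescence, normalized to 57 uM ketoconazole as full inhibition.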

[5] = MultiTox-Fluor Cytotoxicity Assay - LYMP1-002 - Dead Cells (AID 960); conditions: LYMP1-002 lymphoblastoid cells, dead-cell protease fluorescence; series mostly up to 46.1 µM; further: nearly all actives have a fitted effect of over 60% in size
Outline: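 LYMP1-002 cells 2500/well; 5 hr 37 C pre-incubation; compound 16 hr 37 C; MultiTox-Fluor reagent 60 min RT; dead-cell fluor Ex/Em 485/520. Norm. to DMSO (0%) vs 15 uM tetraoctylammonium bromide (100%); Hill AC50.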

[6] = Cell Viability - LYMP2-015 (AID 971); conditions: LYMP2-015 lymphoblastoid cell viability; series mostly up to 92.2 µM;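 further: 0% = DMSO only and full effect = 92 µM tetraoctylammonium bromide; nearly all actives have a fitted effect of over 55% in size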
Outline: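 Luminescent ATP read-out (CellTiter-Glo) served as the viability measure after lymphoblastoid cells were exposed to compounds for 24 hours at 37 C. Concentration-response data were fitted with the Hill equation to give AC50.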

[7] = Cell Viability - LYMP2-010 (AID 981); conditions: LYMP2-010 lymphoblastoid cell viability, qHTS; series mostly up to 92.2 µM; further: on the % scale 0 is the no-effect control and ±100 the full control effect; nearly all actives have a fitted effect of over 55% in size
Outline: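 Luminescent ATP signal (CellTiter-Glo) served as the viability read-out. Cells of the human lymphoblastoid line were treated with compound over a concentration range for 24 hours at 37 C, and AC50 values came from Hill-equation modeling.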

[8] = target: Glucocorticoid receptor (Homo sapiens) (UniProt P04150); assay: qHTS assay for small molecule agonists of glucocorticoid receptor signaling (AID 588532; active means well fitted curve in the direction sought with a large enough effect in the signal ratio, with a control signal flat; the % refers to the signal ratio;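 further: 100% = dexamethasone at 0.1 µM and 0% = DMSO only wells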); conditions: HeLa MMTV-bla, beta-lactamase ratio, agonist, 18 h; stronger effect = higher value; percent of dexamethasone control, DMSO zero
Chain of Glucocorticoid receptor (Homo sapiens) (P04150 whole entry, looked up): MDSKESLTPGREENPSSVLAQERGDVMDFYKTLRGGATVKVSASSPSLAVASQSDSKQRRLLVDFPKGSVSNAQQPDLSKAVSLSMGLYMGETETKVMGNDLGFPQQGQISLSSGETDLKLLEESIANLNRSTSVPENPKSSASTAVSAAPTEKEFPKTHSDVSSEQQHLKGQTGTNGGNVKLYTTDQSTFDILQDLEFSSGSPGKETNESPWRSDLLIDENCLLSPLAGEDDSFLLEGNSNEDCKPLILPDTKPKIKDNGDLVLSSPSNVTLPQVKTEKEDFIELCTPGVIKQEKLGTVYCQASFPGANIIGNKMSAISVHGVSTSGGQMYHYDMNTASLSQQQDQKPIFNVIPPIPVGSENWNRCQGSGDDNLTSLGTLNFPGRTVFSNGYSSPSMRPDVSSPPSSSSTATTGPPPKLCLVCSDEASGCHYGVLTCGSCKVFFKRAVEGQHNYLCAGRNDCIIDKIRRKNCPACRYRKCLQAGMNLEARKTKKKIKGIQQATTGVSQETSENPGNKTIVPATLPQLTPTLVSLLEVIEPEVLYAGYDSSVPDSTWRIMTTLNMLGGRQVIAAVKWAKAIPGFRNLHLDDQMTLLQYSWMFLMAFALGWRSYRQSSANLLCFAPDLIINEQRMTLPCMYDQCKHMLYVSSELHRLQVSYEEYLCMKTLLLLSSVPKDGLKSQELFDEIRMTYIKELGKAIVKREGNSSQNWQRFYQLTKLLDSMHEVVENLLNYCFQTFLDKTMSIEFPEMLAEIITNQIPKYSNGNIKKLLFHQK
Outline: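 Stimulation of a glucocorticoid response element-driven beta-lactamase gene was measured in HeLa cells. Responses were scaled between DMSO basal and 0.1 uM dexamethasone, then fitted for half-maximal stimulation.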

[9] = target: Vitamin D3 receptor (Homo sapiens) (UniProt P11473); assay: qHTS assay for small molecule agonists of vitamin D receptor signaling (AID 588543; calls by dose curve;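 further: 0% = DMSO basal and 100% = reference agonist control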); conditions: HEK293T VDR-UAS-bla, beta-lactamase ratio, 16 h; series mostly up to 76.8 µM
Chain of Vitamin D3 receptor (Homo sapiens) (P11473 whole entry, looked up): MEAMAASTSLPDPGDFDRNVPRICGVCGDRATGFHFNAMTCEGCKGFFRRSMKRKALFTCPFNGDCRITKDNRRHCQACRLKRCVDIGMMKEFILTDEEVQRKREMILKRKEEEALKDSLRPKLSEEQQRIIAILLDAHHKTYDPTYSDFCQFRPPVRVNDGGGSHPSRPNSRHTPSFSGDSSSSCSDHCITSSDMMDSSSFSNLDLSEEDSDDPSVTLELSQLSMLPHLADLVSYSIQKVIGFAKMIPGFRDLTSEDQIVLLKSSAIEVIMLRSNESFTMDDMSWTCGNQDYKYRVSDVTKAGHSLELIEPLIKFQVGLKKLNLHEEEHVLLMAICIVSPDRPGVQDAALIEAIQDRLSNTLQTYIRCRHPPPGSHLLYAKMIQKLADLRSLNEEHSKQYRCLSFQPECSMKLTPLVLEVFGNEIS
Outline: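 qHTS in agonist mode: compound titrations stimulate a VDR-driven β-lactamase reporter in HEK293T cells over 16 h at 37 °C. Response normalized to 50 nM 1α,25-dihydroxyvitamin D3 = 100%, DMSO = 0%; Hill fitting gives EC50 and maximal response.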

[10] = qHTS assay for small molecule agonists of retinoid X receptor alpha signaling (AID 588544); conditions: HEK293T RXRa-UAS-bla, beta-lactamase reporter, 18 h; 530 nm emission
[11] = target: Voltage-gated inwardly rectifying potassium channel KCNH2 (Homo sapiens) (UniProt Q12809); assay: qHTS Assay for Small Molecule Inhibitors of the Human hERG Channel Activity (AID 588834); conditions: U2OS BacMam hERG, FluxOR thallium flux fluorescence; series mostly up to 92.2 µM;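 further: top concentration of the series differs between compounds; on the % scale 0 is the no-effect control and ±100 the full control effect; lower thallium flux fluorescence means stronger hERG block; nearly all actives have a fitted effect of over 50% in size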
Chain of Voltage-gated inwardly rectifying potassium channel KCNH2 (Homo sapiens) (Q12809 whole entry, looked up): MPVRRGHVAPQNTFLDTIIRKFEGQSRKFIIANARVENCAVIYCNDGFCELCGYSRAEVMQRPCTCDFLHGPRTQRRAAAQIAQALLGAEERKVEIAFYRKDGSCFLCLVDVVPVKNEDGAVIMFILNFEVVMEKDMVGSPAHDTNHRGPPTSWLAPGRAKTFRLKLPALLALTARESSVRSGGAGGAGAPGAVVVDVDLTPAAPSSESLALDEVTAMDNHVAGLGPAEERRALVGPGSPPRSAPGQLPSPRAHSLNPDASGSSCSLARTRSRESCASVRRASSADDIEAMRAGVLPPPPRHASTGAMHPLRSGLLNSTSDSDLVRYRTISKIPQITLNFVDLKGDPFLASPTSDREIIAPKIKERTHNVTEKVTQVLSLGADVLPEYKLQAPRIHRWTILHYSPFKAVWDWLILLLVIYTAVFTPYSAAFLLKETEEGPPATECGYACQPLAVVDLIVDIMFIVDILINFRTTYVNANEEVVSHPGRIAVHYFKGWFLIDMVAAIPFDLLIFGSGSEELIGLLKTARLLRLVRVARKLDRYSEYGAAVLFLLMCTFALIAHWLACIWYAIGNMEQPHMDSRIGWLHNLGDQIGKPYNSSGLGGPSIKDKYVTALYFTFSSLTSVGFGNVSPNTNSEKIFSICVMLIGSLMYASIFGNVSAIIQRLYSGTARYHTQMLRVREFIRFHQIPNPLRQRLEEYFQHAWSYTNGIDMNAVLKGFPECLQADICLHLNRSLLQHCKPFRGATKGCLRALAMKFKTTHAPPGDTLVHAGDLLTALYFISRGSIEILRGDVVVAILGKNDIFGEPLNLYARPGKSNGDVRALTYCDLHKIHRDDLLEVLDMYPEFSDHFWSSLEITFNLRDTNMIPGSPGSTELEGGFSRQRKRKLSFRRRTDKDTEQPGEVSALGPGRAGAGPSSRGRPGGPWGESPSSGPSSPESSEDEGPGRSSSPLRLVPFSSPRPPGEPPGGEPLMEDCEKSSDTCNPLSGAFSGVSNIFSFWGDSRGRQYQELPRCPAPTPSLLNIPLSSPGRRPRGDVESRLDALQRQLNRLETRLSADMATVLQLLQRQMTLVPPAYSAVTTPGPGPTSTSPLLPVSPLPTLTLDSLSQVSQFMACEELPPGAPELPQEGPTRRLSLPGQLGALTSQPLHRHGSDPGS
Outline: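 Measured: FluxOR fluorescence after thallium stimulation in U2OS cells transduced with hERG by baculovirus. Compounds pre-incubated around 10 min; medium Opti-MEM with 2% FCS. AC50 from Hill equation.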

[12] = qHTS assay for small molecule activators of the p53 signaling pathway (AID 651743; active means well fitted activation curve with a large enough effect in the signal ratio, not every such curve was filed as active; the % refers to the signal ratio; further: % of control where 0% means no effect); conditions: HCT-116 p53RE-bla, beta-lactamase FRET ratio, 16 h; activation: stronger effect = higher value
Outline: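 Cell-based beta-lactamase reporter (p53 response elements, HCT-116 background). After a 5-hour preincubation, cells received compound for 16 hours at 37 C; substrate development ran 2 hours at room temperature.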

[13] = qHTS assay for small molecule activators of the nuclear factor-kappa B (NF-kB) signaling pathway (AID 651749; active means well fitted activation curve with a large enough effect in the signal ratio; the % refers to the signal ratio; further: % of control where 0% means no effect); conditions: NF-kB-bla ME-180 cells, beta-lactamase FRET ratio, 16 h; stronger effect = higher value
Outline: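 Screening used 2,000 ME-180 reporter cells per well exposed to pinned compound (23 nL) or DMSO; after 16 hr at 37C, beta-lactamase expression under NF-kB control was assessed through FRET.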

[14] = qHTS assay for small molecule disruptors of the mitochondrial membrane potential - 1 hr assay (AID 651754; calls by dose curve; further: on the % scale 0 is the no-effect control and ±100 the full control effect; nearly all actives have a fitted effect of over 35% in size); conditions: series mostly up to 92.2 µM
Outline: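 HepG2, 2,000 cells/well, overnight attachment; cpd or DMSO 1 hr, 37C/5% CO2; Mito-MPS dye 30 min, 37C; fluorescence monomer (490/535) and aggregate (540/590).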

[15] = target: Nuclear receptor ROR-gamma (Homo sapiens) (UniProt P51449); assay: qHTS assay for small molecule antagonists of the retinoid-related orphan receptor gamma (ROR-gamma) signaling pathway (AID 651802); conditions: ROR-gamma antagonist cell reporter assay; series mostly up to 92.2 µM;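 further: luciferase reporter luminescence driven by ROR response element; on the % scale 0 is the no-effect control and ±100 the full control effect; nearly all actives have a fitted effect of over 60% in size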
Chain of Nuclear receptor ROR-gamma (Homo sapiens) (P51449 whole entry, looked up): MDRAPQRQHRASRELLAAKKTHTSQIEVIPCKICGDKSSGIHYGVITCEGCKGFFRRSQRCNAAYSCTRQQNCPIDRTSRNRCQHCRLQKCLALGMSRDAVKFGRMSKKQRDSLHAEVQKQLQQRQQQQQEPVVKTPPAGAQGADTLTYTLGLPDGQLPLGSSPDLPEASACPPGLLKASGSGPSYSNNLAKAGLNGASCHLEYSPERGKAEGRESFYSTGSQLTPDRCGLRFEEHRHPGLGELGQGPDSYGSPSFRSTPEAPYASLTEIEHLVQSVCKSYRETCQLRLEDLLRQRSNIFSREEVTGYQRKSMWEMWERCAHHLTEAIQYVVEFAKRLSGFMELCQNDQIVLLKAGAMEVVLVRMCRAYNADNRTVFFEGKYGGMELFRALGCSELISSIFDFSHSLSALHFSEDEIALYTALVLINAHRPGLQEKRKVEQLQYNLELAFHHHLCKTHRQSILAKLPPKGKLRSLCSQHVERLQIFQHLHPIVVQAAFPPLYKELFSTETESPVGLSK
Outline: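 CHO, TET-inducible ROR + RORE-LUC reporter, 1536-well qHTS. Compound pinned, doxycycline added, 16hr 37C/5% CO2. ONE-Glo, 30 min RT, luminescence; signal drop scored as antagonism.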

[16] = qHTS assay for small molecule activators of the human pregnane X receptor (PXR) signaling pathway (AID 720659; call rule not given here; further: 0% is about no effect); conditions: DPX-2 HepG2 CYP3A4-luciferase, 24 h; series mostly up to 92.3 µM
[17] = target: Thyroid hormone receptor beta (Homo sapiens) (UniProt P10828); assay: qHTS assay for small molecule agonists of thyroid hormone receptor beta signaling (AID 588545; calls by dose curve); conditions: TR-UAS-bla GripTite HEK 293, beta-lactamase ratio, agonist mode, 18 h; series mostly up to 76.7 µM
Chain of Thyroid hormone receptor beta (Homo sapiens) (P10828 whole entry, looked up): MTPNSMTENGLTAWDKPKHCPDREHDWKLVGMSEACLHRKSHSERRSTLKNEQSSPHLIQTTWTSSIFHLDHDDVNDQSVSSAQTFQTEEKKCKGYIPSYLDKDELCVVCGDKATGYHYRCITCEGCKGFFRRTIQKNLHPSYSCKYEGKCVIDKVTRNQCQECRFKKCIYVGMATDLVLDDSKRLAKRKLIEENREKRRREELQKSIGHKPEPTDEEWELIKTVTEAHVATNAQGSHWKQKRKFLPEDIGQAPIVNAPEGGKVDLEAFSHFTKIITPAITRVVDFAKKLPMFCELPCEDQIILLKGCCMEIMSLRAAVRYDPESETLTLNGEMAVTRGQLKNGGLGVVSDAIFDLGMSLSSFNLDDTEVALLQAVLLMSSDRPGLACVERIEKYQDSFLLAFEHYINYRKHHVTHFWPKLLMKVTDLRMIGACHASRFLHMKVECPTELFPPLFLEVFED
Outline: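 HEK 293 TR-UAS-bla; agonist mode; 18 hrs, 37 C; CCF4, ex 405/em 460 and 530 nm; norm. T3 10 nM = 100%, DMSO = 0%; Hill fit → EC50, efficacy.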

[18] = qHTS assay for small molecule antagonists of the retinoid-related orphan receptor gamma (ROR-gamma) signaling pathway - cell viability counter screen (AID 720652; active means well fitted curve in the direction sought with a large enough effect in the repeat runs; an effect the other way counts as inactive or inconclusive;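 further: compound exposure lasted 16 hr before ATP read; on the % scale 0 is the no-effect control and ±100 the full control effect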); conditions: RORgamma reporter cell line viability counter screen; series mostly up to 92.2 µM
Outline: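 Luminescence from CellTiter-Glo after 30 min at room temperature reported cellular ATP as the cytotoxicity measure. Cells were the CHO reporter line with doxycycline-induced ROR-gamma expression, exposed to compound for 16 hr at 37 C.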

[19] = qHTS assay for small molecule agonists of the antioxidant response element (ARE) signaling pathway measured by Nrf2-dependant transcriptional activity (AID 720636; active means well fitted curve in the direction sought with a large enough effect in the repeat runs; an effect the other way counts as inactive or inconclusive;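 further: HepG2 cells with an ARE-driven luciferase reporter; % of control where 0% means no effect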); conditions: ARE-luc HepG2, Nrf2 luciferase reporter, 16 h; series mostly up to 92.4 µM
Outline: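 Attachment 6 hr at 37 C, then compound versus DMSO vehicle for 16 hr in ARE-luc HepG2 cells (1% dialyzed FBS); luminescence recorded 30 min after ONE-Glo addition at room temperature.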

CC(/C=C/C=C(C)/C=C/C(=O)O)=C\C=C\C=C(C)\C=C\C=C(C)\C=C\C(=O)O
active: viability change, negative = cytotoxic [3] -97%
4.44%: max response [10]
inactive: Potency [1] > 92 µM | Potency [2] > 92 µM | Potency [4] | Potency [5] | Potency [6] | Potency [7] | activation [8] 1.99% | Potency [9] | Potency [11] | activation [12] -5.5% | activation [13] -1.49% | Potency [14] | Potency [15] | outcome [16]

CCOc1ccc2nc(N)sc2c1
1.63%: max response [10]
inactive: Potency [1] > 92 µM | Potency [2] > 92 µM | Potency [3] | Potency [5] | Potency [6] | Potency [7] | activation [8] -9.89% | Potency [17] | activation [12] -1.71% | activation [13] -0.893% | Potency [18]

O=[N+]([O-])c1cc(N(CCO)CCO)ccc1NCCO
inactive: Potency [4] | Potency [5] | Potency [6] | Potency [7] | Potency [9] | Potency [17] | Potency [11] | activation [12] -5.39% and -4.71% | activation [13] -0.608% and 1.27% | Potency [14] | Potency [15] | Potency [19] | Potency [18] | outcome [16]
7.09% and -3.73%: max response [10]
